A short description of assay [1]: growth inhibition of DIPG glioma cells, dose response, cell-based, SU-DIPG-XVII, MIPE5.0, CellTiter-Glo, qHTS (AID 1347060).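 As to AC50: cells exposed to compound for 48 hours before viability readout.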 The following applies: SU-DIPG-XVII viability, CellTiter-Glo ATP luminescence. On the technique in general: Cellular ATP, detected with luciferase, serves as a proxy for viable cell number.
Assay [2] can be described thus: growth inhibition of DIPG glioma cells, dose response, cell-based, SU-DIPG-XIII, MIPE4.0, CellTiter-Glo, qHTS (AID 1347061; cut-off not given, nearly all actives have AC50 up to about 37 µM;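 also: cells exposed to compound for 48 hours before readout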). Conditions: SU-DIPG-XIII viability, CellTiter-Glo ATP luminescence.
Assay [3] in a line: growth inhibition of DIPG glioma cells, dose response, cell-based, JHH-DIPG-1, MIPE4.0, CellTiter-Glo, qHTS (AID 1347062; cut-off not given, nearly all actives have AC50 up to about 27 µM;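 as to AC50: cells exposed to compound for two days before readout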). The following applies: JHH-DIPG-1 viability, CellTiter-Glo ATP luminescence.
A short description of assay [4]: growth inhibition of DIPG glioma cells, dose response, cell-based, SU-DIPG-IV, MIPE4.0, CellTiter-Glo, qHTS (AID 1347063; cut-off not given, nearly all actives have AC50 up to about 30 µM;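 also: compound exposure lasted 48 hours before the viability readout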). The following applies: SU-DIPG-IV viability, CellTiter-Glo ATP luminescence.
Assay [5] can be described thus: growth inhibition of DIPG glioma cells, dose response, cell-based, SU-DIPG-XIII, MIPE5.0, CellTiter-Glo, qHTS (AID 1347064; cut-off not given, nearly all actives have AC50 up to about 23 µM;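 as to AC50: cells exposed to compound for 48 hours before the viability read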). The following applies: SU-DIPG-XIII viability, CellTiter-Glo ATP luminescence.
A short description of assay [6]: viability loss in pontine glioma line – cell-based, SU-DIPG-XXV, MIPE5.0, CellTiter-Glo, qHTS, dose response (AID 1347065).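 Also: cells exposed to compound for 48 hours before ATP readout.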 Conditions: CellTiter-Glo ATP luminescence.
Assay [7] can be described thus: SU-DIPG-VI glioma cell viability, MIPE4.0 library, CellTiter-Glo luminescence, qHTS (AID 1347066; cut-off not given, nearly all actives have AC50 up to about 30 µM;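 also: cells exposed to compound for 48 hours before readout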). The following applies: CellTiter-Glo ATP luminescence.
A short description of assay [8]: JHH-DIPG-1 glioma cell viability, MIPE5.0 library, CellTiter-Glo luminescence, qHTS (AID 1347067).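 Also: cells exposed to compound for 48 hours before readout.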 The following applies: JHH-DIPG-1 glioma viability, CellTiter-Glo ATP luminescence.
Assay [9] in a line: SU-DIPG-XXV glioma cell viability, MIPE5.0 library, qHTS (AID 1347068; cut-off not given, nearly all actives have IC50 up to about 30 µM;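 as to IC50: cells exposed to compound for 48 hours before viability readout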). In general terms: In qHTS, concentration-response curves come from the screen itself.
A short description of assay [10]: liver-stage malaria parasite growth inhibition, primary screen, cell-based, HepG2, luciferase luminescence, HepG2 viability (AID 624349; in the data active = parasite load remaining mostly below about 12%, no sharp cut-off; inactive = mostly above about 10%;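 also: 100% = mean of DMSO negative control wells on the same plate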). The following applies: P. berghei liver stage in HepG2, luciferase luminescence, concentration not given here; parasite load remaining: stronger effect = lower value; viability: measured here: HepG2 viability without parasites.
Assay [11] has as its system Aerobactin synthetase IucA (Klebsiella pneumoniae). The assay is described as follows: IucA aerobactin synthetase inhibitors, biochemical, Tocris library, absorbance (AID 1345561; call rule not given here;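 also: 100% = enzyme without compound and 0% = no enzyme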). The following applies: purified IucA enzyme assay, absorbance (OD) read-out; stronger effect = lower value;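 tested at 8 µM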.
A short description of assay [12]: sensitizers of A549 cells to miR-34 induction, primary screen, imaging, A549 dox-inducible miR-34, nuclei and caspase counts (AID 1347080;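 active = compounds whose cell count with miR-34 switched on is under 0.7 times the count with it off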). Conditions: A549 miR-34 inducible, Hoechst nuclei count, 48 h.
Assay [13] is described as follows: viability rescue of complex I mutant cybrids, primary screen, cell-based, galactose medium, ATP luminescence (AID 1645843;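 active = z-score of at least 1.8 in each of two replicates, scored against plate mean and spread of sample wells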;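 also: positive z means more ATP and so rescue of galactose-driven cybrid death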). The following applies: complex I mutant cybrid cells, 72 h, stronger effect = higher value.
The mark [14] stands for this setting: stronger effect = lower value, cell number ratio, induced over uninduced.
Setting [15] is: measured here: relative caspase fold change +Dox/-Dox.
Where [16] appears, read: measured here: total cells with miR-34 induction, stronger effect = lower value.
The mark [17] stands for this setting: measured here: total cells without miR-34 induction.

Inconclusive results are not listed. Activity calls are given as the source filed them. Unless noted, the limit is not given here; nearly all actives have AC50 up to about 26 µM.

This note sets out measurements from PubChem BioAssay.

In the case of `CC(C)C[C@H](CO)Nc1nc(S[C@@H](C)c2ccccc2)nc2nc(N)sc12`, in assay [1], the compound was classed as inactive.
The AC50 is the concentration at which the activity in the assay is half-maximal. Regarding `COc1cc(C(=O)NC(N)=Nc2ccc(C)c(NC(=O)c3ccc(-c4ccccc4)cc3)c2)cc(OC)c1OC`, the AC50 in assay [1] is 16.6 µM (active).
For `NCC(=O)Nc1cncc(-c2nn3c(=O)cc(N4CCNCC4)nc3s2)c1`, the compound was called inactive in [1].
As usually defined, the IC50 is the concentration that inhibits the measured activity by half. Regarding `C=C1C(=O)[C@@]23C(CC[C@@H]1[C@H]2O)[C@@]12CO[C@]3(O)[C@@H](O)[C@@H]1C(C)(C)CC[C@@H]2O` (stereo partly drawn), the AC50 in assay [1] is 9.34 µM (active); in assay [2], 7.43 µM (active); in assay [3] it was 4.18 µM (active); in assay [4], 2.35 µM (active); in [5], 6.61 µM (active); in assay [6] it was 8.33 µM (active). The figures for the half-maximal activity concentration (AC50) in [7] and in [8] were 3.72 µM (active) and 5.9 µM (active), respectively. Further, in [9], the IC50 is 9.34 µM (active).
As for `CCOc1cc2c(c(F)c1OCC)C(=N)N(CC(=O)c1cc(N3CCOCC3)c(OC)c(C(C)(C)C)c1)C2`, the AC50 in [1] is 26.3 µM (active); in assay [2], 2.35 µM (active); in assay [3] it was 23.5 µM (active); in assay [4], 16.6 µM (active); in assay [5], 29.5 µM (active); in assay [6] it was 23.5 µM (active). Moreover, the concentration at half-maximal activity (AC50) is 16.6 µM (active) in [7] and 20.9 µM (active) in assay [8].
Take `CCCCC(=O)OCC(=O)[C@]1(O)Cc2c(O)c3c(c(O)c2[C@@H](O[C@H]2C[C@H](NC(=O)C(F)(F)F)[C@H](O)[C@H](C)O2)C1)C(=O)c1c(OC)cccc1C3=O`: in assay [1], the AC50 is 1.66 µM (active).
For orientation: viability means a read-out of living cells in per cent, often relative to untreated cells. As usually defined, the remaining activity is the signal under treatment as a percentage of the control signal. Take `O=C1NC(=O)c2cc(Nc3ccc(F)cc3)c(Nc3ccc(F)cc3)cc21`: in assay [10], the parasite load remaining is 41.4% (inactive). In addition, the viability in assay [10] stood at 70.7%. Moreover, the remaining activity in assay [11] was 103% (inactive). The values for the fold change in assay [12] (setting [14]) and in assay [12] (setting [15]) were 1.25 (inactive) and 0.934, respectively. Moreover, the cell count in assay [12] (setting [16]) is 3220; in assay [12] (setting [17]) it was 2570. Moreover, the z-score in [13] was -0.645 (inactive).
`Cn1cc(C[C@@H](N)C(=O)O)c2ccccc21`: the result in assay [1], in [2], in assay [3], in assay [4], in assay [5] and in assay [6] was inactive. Besides, the result in assay [7], in [8] and in [9] was inactive.
With `C=CCNc1c(O)cc2c(O)c1C[C@@H](C)C[C@H](OC)[C@H](O)[C@@H](C)/C=C(/C)[C@H](OC(N)=O)[C@@H](OC)/C=C\C=C(\C)C(=O)N2`, the AC50 in assay [1] is 0.525 µM (active); in assay [2], 1.05 µM (active); in assay [3] it was 0.332 µM (active); in assay [4], 0.148 µM (active); in [5], 1.66 µM (active); in assay [6] it was 3.72 µM (active). For the same compound, the AC50 was 14.8 µM (active) in assay [7] and 0.468 µM (active) in [8].
`CCN(CC)CCCCN1c2ccccc2Oc2ccc(Cl)cc21`: the parasite load remaining in assay [10] is 45.6% (inactive). In addition, the viability in assay [10] turned out to be 112%. For the same compound, the remaining activity in assay [11] was 88.2% (inactive). For the same compound, the fold change in [12] (setting [14]) was 1.24 (inactive); in assay [12] (setting [15]), 0.706. In addition, the figures for the cell count in assay [12] (setting [16]) and in assay [12] (setting [17]) were 276 and 224, respectively. In addition, the z-score in [13] is -0.7 (inactive).
With `CC[C@H](CO)Nc1nc(NCc2ccc(-c3ccccn3)cc2)c2ncn(C(C)C)c2n1`, in assay [10], the parasite load remaining was 135% (inactive). Besides, in assay [10], the viability amounted to 85.7%. Moreover, in [11], the remaining activity is 108% (inactive). Also, the fold change in [12] (setting [14]) was 1.16 (inactive); in assay [12] (setting [15]), 0.699. The cell count is 1900 in assay [12] (setting [16]) and 1650 in assay [12] (setting [17]). Moreover, in assay [13], the z-score is -0.89 (inactive).
Consider `COc1cc(C)c(Sc2cnc(NC(=O)c3ccc(CNC(C)C(C)(C)C)cc3)s2)cc1C(=O)N1CCN(C(C)=O)CC1` (stereo not drawn), for which the AC50 in assay [1] was 10.5 µM (active); in [2], 16.6 µM (active); in [3], 20.9 µM (active); in [4], 7.43 µM (active); in [5] it was 6.61 µM (active); in assay [6], 4.17 µM (active). In addition, the half-maximal activity concentration (AC50) in assay [7] was 18.7 µM (active).
In the case of `CN(C(=O)CNC(=O)/C=C/c1cccc(Cl)c1)C1CCS(=O)(=O)CC1`, the AC50 in assay [1] is 1.05 µM (active).
With `CC(C)(C)C[C@H]1N[C@@H](C(=O)NC2CCC(O)CC2)[C@H](c2cccc(Cl)c2F)[C@@]12C(=O)Nc1cc(Cl)ccc12` (stereo partly drawn), in assay [1], the concentration at half-maximal activity (AC50) is 23.5 µM (active).
With `Cc1c(CN2CCN(C(=O)[C@H](C)O)CC2)sc2c(N3CCOCC3)nc(-c3cnc(N)nc3)nc12`, the AC50 in assay [1] was 0.59 µM (active); in assay [2], 1.87 µM (active); in assay [3], 1.87 µM (active); in assay [4], 0.0418 µM (active); in [5], 0.59 µM (active); in assay [6], 0.209 µM (active). In addition, the AC50 is 0.935 µM (active) in assay [7] and 0.372 µM (active) in assay [8]. For the same compound, in assay [9], the IC50 was 0.934 µM (active).
Regarding `CCC(C(=O)O)C1CCC(C)C(C(C)C(O)C(C)C(=O)C(CC)C2OC3(C=CC(O)[C@@]4(CC[C@](C)(C5CC[C@@](O)(CC)C(C)O5)O4)O3)C(C)CC2C)O1` (stereo partly drawn), the AC50 in assay [1] is 2.35 µM (active); in assay [2], 0.935 µM (active); in [3] it was 3.32 µM (active); in [4] it was 1.66 µM (active); in [5], 3.32 µM (active); in assay [6], 0.833 µM (active). In addition, the values for the concentration at half-maximal activity (AC50) in assay [7] and in assay [8] were 1.87 µM (active) and 0.934 µM (active), respectively. Also, in assay [9], the IC50 was 2.35 µM (active).
As for `CC(=O)OC[C@@H]1O[C@@H](n2ccc(=O)[nH]c2=O)[C@H](OC(C)=O)[C@@H]1OC(C)=O`, the call in assay [1], in [2], in [3], in [4], in assay [5] and in assay [6] was inactive. The result in assay [7], in assay [8] and in assay [9] was inactive.
As to `COc1cc2nc(-c3ccc(N4CCN(C)CC4)cc3)nc(NCCN3CCOCC3)c2cc1OC`, the AC50 in [1] was 14.8 µM (active); in assay [2] it was 0.332 µM (active); in assay [3], 0.332 µM (active); in [4], 0.132 µM (active); in [5], 9.34 µM (active); in assay [6], 8.33 µM (active). In addition, the results for the AC50 in assay [7] and in assay [8] were 0.118 µM (active) and 16.6 µM (active), respectively. For the same compound, the result in assay [9] was inactive.
For `O=C1NC(O)CCN1[C@@H]1O[C@H](CO)[C@@H](O)[C@H]1O` (stereo partly drawn), the compound was classed as inactive in [1], in assay [2], in [3], in assay [4], in [5] and in [6]. The outcome in assay [7], in assay [8] and in assay [9] was inactive.
In the case of `COc1cc(O)c2c(c1)C1OC1C[C@H](O)[C@H](O)C(=O)/C=C\C[C@H](C)OC2=O` (stereo partly drawn), the AC50 in [1] was 0.661 µM (active); in assay [2] it was 0.662 µM (active); in assay [3], 5.9 µM (active); in assay [4] it was 4.18 µM (active); in [5], 0.661 µM (active); in assay [6], 0.934 µM (active). The concentration at half-maximal activity (AC50) in [7] was 13.2 µM (active); in [8] it was 4.17 µM (active). The concentration for half-maximal inhibition (IC50) in assay [9] was 18.6 µM (active).
With `C=CCNC1=C2C[C@@H](C)C[C@H](OC)[C@H](O)[C@@H](C)/C=C(\C)[C@H](OC(N)=O)[C@@H](OC)/C=C\C=C(/C)C(=O)NC(=CC1=O)C2=O`, the AC50 in assay [1] was 1.18 µM (active); in assay [2], 1.05 µM (active); in assay [3], 2.64 µM (active); in [4], 0.118 µM (active); in assay [6] it was 7.42 µM (active); in assay [7], 14.8 µM (active). For the same compound, in [8], the AC50 is 0.934 µM (active). In addition, in assay [5], the outcome was inactive. In addition, the IC50 in assay [9] is 10.5 µM (active). For the same compound, the values for the fold change in assay [12] (setting [14]) and in assay [12] (setting [15]) were 1.02 (inactive) and 1.33, respectively. In addition, the cell count in [12] (setting [16]) came to 1940; in assay [12] (setting [17]) it was 1900.
